# Test results reported in PubChem BioAssay (NCATS).
# Values joined by “and” are separate entries in the source; they are usually repeats but may differ in a detail not shown here. Identical values can stand only once. Results filed as inconclusive are left out. Active and inactive are the calls of the source. Unless noted, calls come from the whole dose curve.
# Assays:
# [1] = qHTS assay for small molecule agonists of retinoid X receptor alpha signaling (AID 588544); settings: HEK293T RXRa-UAS-bla, beta-lactamase reporter, 18 h; 530 nm emission;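 for activation: 0% = DMSO basal wells and 100% = reference agonist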
# [2] = target: Retinoic acid receptor RXR-alpha (Homo sapiens) (UniProt P19793); assay: as above; settings: HEK293T RXRa-UAS-bla, beta-lactamase reporter, 18 h; series mostly up to 76.7 µM
# Retinoic acid receptor RXR-alpha (Homo sapiens), sequence (P19793 whole entry, looked up): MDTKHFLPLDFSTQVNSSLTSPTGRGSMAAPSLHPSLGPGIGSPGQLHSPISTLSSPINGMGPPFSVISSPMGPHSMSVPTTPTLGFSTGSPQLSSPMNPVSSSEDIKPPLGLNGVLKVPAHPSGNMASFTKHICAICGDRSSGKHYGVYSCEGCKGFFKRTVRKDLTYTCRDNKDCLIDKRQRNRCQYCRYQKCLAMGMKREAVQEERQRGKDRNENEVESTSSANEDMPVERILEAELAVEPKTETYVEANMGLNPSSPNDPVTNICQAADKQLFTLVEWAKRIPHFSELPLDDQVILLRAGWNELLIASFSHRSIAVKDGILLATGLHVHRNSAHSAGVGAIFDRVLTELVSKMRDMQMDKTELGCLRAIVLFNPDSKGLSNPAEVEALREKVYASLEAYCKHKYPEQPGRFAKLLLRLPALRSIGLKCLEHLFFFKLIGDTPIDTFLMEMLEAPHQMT
# [3] = target: Thyroid hormone receptor beta (Homo sapiens) (UniProt P10828); assay: qHTS assay for small molecule agonists of thyroid hormone receptor beta signaling (AID 588545); settings: TR-UAS-bla GripTite HEK 293, beta-lactamase ratio, agonist mode, 18 h, percent of T3 response, DMSO as zero; series mostly up to 76.7 µM;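 note: 0% = DMSO only and 100% = 10 nM T3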
# Thyroid hormone receptor beta (Homo sapiens), sequence (P10828 whole entry, looked up): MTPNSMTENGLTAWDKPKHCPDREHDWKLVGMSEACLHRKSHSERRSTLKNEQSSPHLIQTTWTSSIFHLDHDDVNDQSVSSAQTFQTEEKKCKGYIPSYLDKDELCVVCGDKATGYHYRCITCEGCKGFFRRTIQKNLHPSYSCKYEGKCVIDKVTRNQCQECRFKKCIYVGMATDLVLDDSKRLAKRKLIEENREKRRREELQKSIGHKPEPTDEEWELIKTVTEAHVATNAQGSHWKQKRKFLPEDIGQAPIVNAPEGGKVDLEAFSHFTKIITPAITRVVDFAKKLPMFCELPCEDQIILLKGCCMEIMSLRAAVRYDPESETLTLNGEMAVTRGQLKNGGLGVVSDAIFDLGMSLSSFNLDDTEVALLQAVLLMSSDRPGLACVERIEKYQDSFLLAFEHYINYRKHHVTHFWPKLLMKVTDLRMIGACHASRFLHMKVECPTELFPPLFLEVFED
# Outline: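 Beta-lactamase reporter activity under TR response element control is measured in HEK 293 cells after 18 hrs compound exposure. Signal is ratiometric CCF4 fluorescence, 460/530 nm.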
# [4] = qHTS assay for small molecule antagonists of retinoid X receptor alpha signaling (AID 588546; active = well fitted inhibition curve with a large enough effect in the signal ratio, with a control signal flat, not every such curve was filed as active; the % refers to the signal ratio;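 note: cells stimulated with 9-cis-retinoic acid as agonist; % is set by controls: 0 for no effect and ±100 for the full control effect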); settings: HEK293T RXRa-UAS-bla, beta-lactamase ratio, antagonist mode; measured here: W530 green channel, cytotoxicity proxy
# Outline: (§1)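 Beta-lactamase reporter inhibition, read as CCF4 fluorescence ratio (ex 405, em 460/530 nm) after 2 h at RT. HEK293T UAS-bla cells, 2500/well, were stimulated with 9-cis-RA at 500 or 100 nM final alongside test compound for 18 h at 37 C.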
# [5] = target: Retinoic acid receptor RXR-alpha (Homo sapiens) (UniProt P19793); assay: as above; settings: HEK293T RXRa-UAS-bla, beta-lactamase ratio, antagonist mode
# Outline: as §1
# [6] = target: Thyroid hormone receptor beta (Homo sapiens) (UniProt P10828); assay: qHTS assay for small molecule antagonists of thyroid hormone receptor beta signaling (AID 588547; active = well fitted inhibition curve with a large enough effect in the signal ratio, with a control signal flat, not every such curve was filed as active; the % refers to the signal ratio;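 note: cells stimulated with 0.4 nM T3 agonist during compound exposure; % is set by controls: 0 for no effect and ±100 for the full control effect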); settings: TR-UAS-bla HEK293, beta-lactamase ratio, antagonist mode, 18 h
# Outline: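 Inhibition of T3-driven (0.4nM final) beta-lactamase reporter activity was measured over 0.59 nM to 92 uM compound after 18 h at 37 C. The cells were GripTite HEK293 TR-UAS-bla in charcoal/dextran-stripped serum, with CCF4 ratio read-out and IC50 from Hill fits.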
# [7] = target: Voltage-gated inwardly rectifying potassium channel KCNH2 (Homo sapiens) (UniProt Q12809); assay: qHTS Assay for Small Molecule Inhibitors of the Human hERG Channel Activity (AID 588834; active = well fitted inhibition curve with a large enough effect;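 note: top concentration of the series differs between compounds; % is set by controls: 0 for no effect and ±100 for the full control effect; lower thallium flux fluorescence means stronger hERG block; nearly all actives have a fitted effect of over 50% in size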); settings: U2OS BacMam hERG, FluxOR thallium flux fluorescence; series mostly up to 92.2 µM
# Voltage-gated inwardly rectifying potassium channel KCNH2 (Homo sapiens), sequence (Q12809 whole entry, looked up): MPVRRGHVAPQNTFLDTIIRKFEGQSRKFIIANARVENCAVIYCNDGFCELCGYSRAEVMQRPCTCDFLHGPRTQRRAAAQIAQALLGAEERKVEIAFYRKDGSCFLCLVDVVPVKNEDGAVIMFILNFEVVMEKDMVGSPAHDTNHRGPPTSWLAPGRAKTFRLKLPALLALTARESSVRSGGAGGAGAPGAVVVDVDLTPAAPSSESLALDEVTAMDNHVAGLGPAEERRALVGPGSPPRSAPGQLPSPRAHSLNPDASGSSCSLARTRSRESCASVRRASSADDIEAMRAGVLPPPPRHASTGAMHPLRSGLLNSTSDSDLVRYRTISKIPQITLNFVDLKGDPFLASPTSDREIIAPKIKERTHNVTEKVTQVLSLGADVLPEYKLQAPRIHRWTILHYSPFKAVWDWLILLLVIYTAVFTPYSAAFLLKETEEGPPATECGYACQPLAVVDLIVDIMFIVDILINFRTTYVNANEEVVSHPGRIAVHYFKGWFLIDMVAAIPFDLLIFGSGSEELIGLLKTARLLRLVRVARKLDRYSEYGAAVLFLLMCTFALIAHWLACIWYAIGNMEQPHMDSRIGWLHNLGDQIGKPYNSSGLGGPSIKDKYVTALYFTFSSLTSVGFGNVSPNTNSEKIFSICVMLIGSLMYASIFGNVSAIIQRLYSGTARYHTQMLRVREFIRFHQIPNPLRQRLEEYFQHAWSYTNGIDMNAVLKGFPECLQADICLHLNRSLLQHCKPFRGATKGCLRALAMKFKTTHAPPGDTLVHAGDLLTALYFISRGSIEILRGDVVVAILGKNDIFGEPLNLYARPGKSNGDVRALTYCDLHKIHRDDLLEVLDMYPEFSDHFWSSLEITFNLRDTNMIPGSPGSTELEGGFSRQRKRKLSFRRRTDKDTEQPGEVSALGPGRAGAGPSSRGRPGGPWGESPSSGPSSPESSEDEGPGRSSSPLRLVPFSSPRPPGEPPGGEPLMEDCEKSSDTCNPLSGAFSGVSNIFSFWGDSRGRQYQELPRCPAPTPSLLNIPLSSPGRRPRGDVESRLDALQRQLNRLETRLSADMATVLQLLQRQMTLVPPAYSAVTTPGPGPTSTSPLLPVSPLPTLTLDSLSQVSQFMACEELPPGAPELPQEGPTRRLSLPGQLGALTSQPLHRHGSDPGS
# Outline: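 Blockade is seen as reduced FluxOR thallium-flux fluorescence in U2OS cells expressing hERG from a BacMam construct, in Opti-MEM with 2% FCS. Concentration-response data fitted to the Hill equation for AC50.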
# [8] = qHTS assay for small molecule agonists of the antioxidant response element (ARE) signaling pathway (AID 651741; active = well fitted activation curve with a large enough effect in the signal ratio; the % refers to the signal ratio; note: potency is the fitted concentration of half-maximal effect; for activation: % of control where 0% means no effect); settings: HepG2 ARE-bla reporter, beta-lactamase FRET ratio, 16 h; series mostly up to 96 µM
# Outline: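 Seeding 2,000 ARE-bla HepG2 cells per well preceded a 5 h incubation at 37 C/5% CO2 and a 16 h compound exposure at 37 C. Beta-lactamase reporter activity was then quantified by fluorescence after 2 h with LiveBLAzer B/G FRET substrate.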
# [9] = qHTS assay for small molecule activators of the p53 signaling pathway (AID 651743; active = well fitted activation curve with a large enough effect in the signal ratio, not every such curve was filed as active; the % refers to the signal ratio; note: % of control where 0% means no effect); settings: HCT-116 p53RE-bla, beta-lactamase FRET ratio, 16 h; stronger effect = higher value
# Outline: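 Screen for p53 pathway agonists uses stably transfected p53RE-bla HCT-116 cells, 4,000 per well, treated 16 h at 37 C with compounds in DMSO.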
# [10] = qHTS assay for small molecule activators of the nuclear factor-kappa B (NF-kB) signaling pathway (AID 651749; active = well fitted activation curve with a large enough effect in the signal ratio; the % refers to the signal ratio; note: % of control where 0% means no effect); settings: NF-kB-bla ME-180 cells, beta-lactamase FRET ratio, 16 h; stronger effect = higher value
# Outline: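 Stably transfected ME-180 line; NF-kB response element upstream of beta-lactamase. Treatment: compound or DMSO, 16 hr. Detection: fluorescent FRET substrate.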
SMILES,max response [1],outcome [2],outcome [3],max response [4],max response [5],activity change % (negative = inhibition) [6],Potency [7],Potency [8],activation [9],activation [10]
C1CCCC1,-15.2%,inactive,inactive,-15.6%,-5.52% (inactive),-1.41% (inactive),inactive,inactive,-0.131% (inactive),–
CCC(C)O (centres undefined),-20.4%,inactive,inactive,2.22%,4.59% (inactive),-7.82% (inactive),inactive,inactive,-1.8% (inactive),–
CC(C)(O)C(=O)O,-2.22%,inactive,inactive,2.28%,3.29% (inactive),8.51% (inactive),inactive,inactive,-1.64% (inactive),-0.233% (inactive)
NS(=O)(=O)O,0.843%,inactive,inactive,1.78%,17% (inactive),-4.41% (inactive),inactive,inactive,-0.9% (inactive),–
CCNc1cc(O)ccc1C,-5.56%,inactive,inactive,-2.01%,1.41% (inactive),14.6% (inactive),inactive,59.6 µM (active),-1.04% (inactive),–
ICCc1ccccc1,3.08%,inactive,inactive,-3.71%,22.3% (inactive),3.09% (inactive),inactive,inactive,-3.45% (inactive),-1.75% (inactive)
CCOc1ccccc1N,0.0722%,inactive,inactive,-5.65%,20.5% (inactive),-11.6% (inactive),inactive,inactive,-1.62% (inactive),–
CC(=O)OC(C)=O,-0.73%,inactive,inactive,-8.16%,5.52% (inactive),16.3% (inactive),inactive,inactive,1.52% (inactive),-1.18% (inactive)
O=C(O)c1cccc([N+](=O)[O-])c1,-11.3% and -11.9%,inactive,inactive,-5.28% and -12.1%,-4.13% (inactive) and 8.19% (inactive),3.98% (inactive) and -3.17% (inactive),inactive,inactive,-1.71% (inactive) and -6.43% (inactive),-1.01% (inactive) and -3.15% (inactive)
Cc1ccc2oc(=O)ccc2c1,0.296% and 3.97%,inactive,inactive,-0.906%,-15.9% (inactive),-13% (inactive) and 13.3% (inactive),inactive,8.63 µM (active),–,-0.483% (inactive) and -1.78% (inactive)
CC(C)Nc1ccccc1,-11%,inactive,inactive,-12.9%,3.31% (inactive),-21.8% (inactive),inactive,inactive,-0.311% (inactive),0.185% (inactive)
